About 7,900 targets were measured; listed, in parts, are those with a hit and a random draw of the rest. About 0.6% of all pairs of compound and target were hits. A number with no mark means an inactive call.
Columns and labels:
Experiment in all cases: log2 fold change, soluble protein after heating vs DMSO (PISA); higher = thermal stabilisation; K562 cells, 10 uM, 30 min; active = over 0.2 and 3.5 SD of the protein, either way, in both replicates (recomputed)
[1] = compound: C1COCCN1CCN2C3=CC=CC=C3N=C2NC(=O)C4=CC(=CC=C4)[N+](=O)[O-] [IRAK-1-4 Inhibitor I]
Outline: (§1)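 K562 cells at 2×10^6 cells/mL were exposed to 10 μM compound for 30 min, then aliquots were heated for 3 min across 48°C-58°C, pooled, and extracted in PBS containing 0.5% NP-40 at 4°C. The supernatant after 21,000xg for 90 min was taken as soluble protein and measured by TMTpro 16plex LC-MS/MS with channel sums equalised. Thermal stability is reported relative to control samples, with values from duplicates. Fold changes are given on a log2 scale.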

[2] = compound: C=CC(=O)N1CCC[C@@H](n2nc(-c3ccc(Oc4ccccc4)cc3)c3c(N)ncnc32)C1 [ibrutinib]
Outline: as §1

[3] = compound: CC(=O)c1cnc2ccc(-c3cc(Cl)c(O)c(Cl)c3)nc2c1N[C@H]1CC[C@H](CN(C)C)CC1
Outline: as §1

[4] = compound: CC(C)(C)Cn1c(N)nc2ccc(-c3[nH]c(C(C)(C)C)nc3-c3ccc(F)cc3)nc21 [ralimetinib]
Outline: as §1

[5] = compound: CC(C)(O)CC(=O)NCCn1ccc2ncnc(Nc3ccc(Oc4cccc(C(F)(F)F)c4)c(Cl)c3)c21
Outline: as §1

[6] = compound: CC(C)C1=C2N=C(C=C(N2N=C1)NCC3=CC=CC=C3)NCCCCCCN
Outline: as §1

[7] = compound: CC(C)C[C@@H](C=O)NC(=O)[C@H](CC(C)C)NC(=O)[C@H](CC(C)C)NC(=O)OCc1ccccc1
Outline: as §1

[8] = compound: CC(C)N(C[C@H]1O[C@@H](n2cnc3c(N)ncnc32)[C@H](O)[C@@H]1O)[C@H]1C[C@@H](CCc2nc3cc(C(C)(C)C)ccc3[nH]2)C1 [pinometostat]
Outline: as §1

[9] = compound: CC1=C(C(CC(=O)N1)C2=CC=C(C=C2)C(F)(F)F)C(=O)NC3=C(C=C4C(=C3)C=NN4)F
Outline: as §1

[10] = compound: CC1=C(C2=C(C=C1)C(=O)C3=CC=CC=C3N2CCCN)C
Outline: as §1

[11] = compound: CC1=C(C=C(C=C1)NC(=O)C2=CC(=CC=C2)C(C)(C)C#N)NC3=CC4=C(C=C3)N=CN(C4=O)C
Outline: as §1

[12] = compound: CC1=C(C=C(C=C1)NC(=O)C2=CC(=CC=C2)N(C)C)NC(=O)C3=CC=C(C=C3)O
Outline: as §1

[13] = compound: CC1=CC=C(C=C1)SC2=C3C=C(SC3=CN=C2)C(=O)N
Outline: as §1

[14] = compound: CC1=NC(=CC=C1)C2=C(N=C(N2)C(C)(C)C)C3=CC4=NC=CN=C4C=C3
Outline: as §1

[15] = compound: CCCCN(Cc1ccc(C(=O)NO)cc1)C(=O)Nc1ccccc1 [Nexturastat A]
Outline: as §1

[16] = compound: CCCS(=O)(=O)Nc1ccc(F)c(C(=O)c2c[nH]c3ncc(-c4ccc(Cl)cc4)cc23)c1F [vemurafenib]
Outline: as §1

[17] = compound: CCCS(=O)(=O)Nc1ccc(F)c(C(=O)c2c[nH]c3ncc(Cl)cc23)c1F
Outline: as §1

[18] = compound: CCCc1cc(C)[nH]c(=O)c1CNC(=O)c1cc(-c2ccnc(N3CCN(C)CC3)c2)cc2c1cnn2C(C)C
Outline: as §1

[19] = compound: CCN(CC)Cc1ccc2cc(COC(=O)Nc3ccc(C(=O)NO)cc3)ccc2c1 [givinostat]
Outline: as §1

[20] = compound: CCN(CCCOc1ccc2c(Nc3cc(CC(=O)Nc4cccc(F)c4)[nH]n3)ncnc2c1)CCOP(=O)(O)O [barasertib]
Outline: as §1

Sequence of UniProt Q6PID6 (Q6PID6 whole entry, looked up): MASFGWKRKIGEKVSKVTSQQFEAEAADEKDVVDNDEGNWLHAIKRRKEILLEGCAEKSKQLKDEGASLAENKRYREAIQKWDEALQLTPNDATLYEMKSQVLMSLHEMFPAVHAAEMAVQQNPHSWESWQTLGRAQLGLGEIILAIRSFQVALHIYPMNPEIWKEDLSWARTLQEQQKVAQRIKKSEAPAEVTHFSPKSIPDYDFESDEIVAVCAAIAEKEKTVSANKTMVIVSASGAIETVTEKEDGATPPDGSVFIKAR
Sequence of UniProt Q8IWA0 (Q8IWA0 whole entry, looked up): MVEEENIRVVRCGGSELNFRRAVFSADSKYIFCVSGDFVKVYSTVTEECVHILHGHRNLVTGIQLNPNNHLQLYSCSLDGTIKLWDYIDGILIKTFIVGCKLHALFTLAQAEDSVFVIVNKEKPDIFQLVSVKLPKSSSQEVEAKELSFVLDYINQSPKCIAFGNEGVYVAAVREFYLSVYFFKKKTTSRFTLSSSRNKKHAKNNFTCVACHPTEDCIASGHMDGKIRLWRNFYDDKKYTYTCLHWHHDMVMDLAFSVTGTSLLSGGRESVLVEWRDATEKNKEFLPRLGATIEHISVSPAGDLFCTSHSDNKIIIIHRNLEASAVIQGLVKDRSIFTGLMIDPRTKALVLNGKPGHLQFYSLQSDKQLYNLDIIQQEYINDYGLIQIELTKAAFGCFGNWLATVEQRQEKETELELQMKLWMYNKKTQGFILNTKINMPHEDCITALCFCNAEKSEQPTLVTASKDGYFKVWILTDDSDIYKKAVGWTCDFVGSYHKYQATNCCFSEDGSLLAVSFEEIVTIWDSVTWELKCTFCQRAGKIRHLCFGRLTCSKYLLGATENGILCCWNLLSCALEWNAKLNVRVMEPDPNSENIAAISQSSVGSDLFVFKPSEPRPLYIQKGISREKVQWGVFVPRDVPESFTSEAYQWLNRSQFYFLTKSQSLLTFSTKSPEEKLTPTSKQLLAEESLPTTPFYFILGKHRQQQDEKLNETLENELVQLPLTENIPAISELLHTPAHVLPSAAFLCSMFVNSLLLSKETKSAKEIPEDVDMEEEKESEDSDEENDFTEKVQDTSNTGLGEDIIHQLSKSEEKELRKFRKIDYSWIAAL
Sequence of UniProt P61960 (P61960 whole entry, looked up): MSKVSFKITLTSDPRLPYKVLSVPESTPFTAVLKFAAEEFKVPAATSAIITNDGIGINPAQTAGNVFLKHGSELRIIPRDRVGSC
Sequence of UniProt Q8NE00 (Q8NE00 whole entry, looked up): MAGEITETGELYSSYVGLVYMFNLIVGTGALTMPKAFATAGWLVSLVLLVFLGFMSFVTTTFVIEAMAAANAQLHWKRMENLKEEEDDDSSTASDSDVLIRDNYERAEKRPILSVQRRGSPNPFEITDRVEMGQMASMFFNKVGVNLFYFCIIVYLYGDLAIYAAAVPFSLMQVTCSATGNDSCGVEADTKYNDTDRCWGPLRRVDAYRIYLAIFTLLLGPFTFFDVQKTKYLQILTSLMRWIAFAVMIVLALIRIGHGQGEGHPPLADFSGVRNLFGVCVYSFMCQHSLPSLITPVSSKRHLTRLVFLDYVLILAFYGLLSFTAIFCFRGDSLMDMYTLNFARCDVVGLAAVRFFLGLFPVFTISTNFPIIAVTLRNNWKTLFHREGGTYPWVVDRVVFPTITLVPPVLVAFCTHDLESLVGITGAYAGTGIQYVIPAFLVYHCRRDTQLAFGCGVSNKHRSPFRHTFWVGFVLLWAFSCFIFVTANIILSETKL
Sequence of UniProt P49754 (P49754 whole entry, looked up): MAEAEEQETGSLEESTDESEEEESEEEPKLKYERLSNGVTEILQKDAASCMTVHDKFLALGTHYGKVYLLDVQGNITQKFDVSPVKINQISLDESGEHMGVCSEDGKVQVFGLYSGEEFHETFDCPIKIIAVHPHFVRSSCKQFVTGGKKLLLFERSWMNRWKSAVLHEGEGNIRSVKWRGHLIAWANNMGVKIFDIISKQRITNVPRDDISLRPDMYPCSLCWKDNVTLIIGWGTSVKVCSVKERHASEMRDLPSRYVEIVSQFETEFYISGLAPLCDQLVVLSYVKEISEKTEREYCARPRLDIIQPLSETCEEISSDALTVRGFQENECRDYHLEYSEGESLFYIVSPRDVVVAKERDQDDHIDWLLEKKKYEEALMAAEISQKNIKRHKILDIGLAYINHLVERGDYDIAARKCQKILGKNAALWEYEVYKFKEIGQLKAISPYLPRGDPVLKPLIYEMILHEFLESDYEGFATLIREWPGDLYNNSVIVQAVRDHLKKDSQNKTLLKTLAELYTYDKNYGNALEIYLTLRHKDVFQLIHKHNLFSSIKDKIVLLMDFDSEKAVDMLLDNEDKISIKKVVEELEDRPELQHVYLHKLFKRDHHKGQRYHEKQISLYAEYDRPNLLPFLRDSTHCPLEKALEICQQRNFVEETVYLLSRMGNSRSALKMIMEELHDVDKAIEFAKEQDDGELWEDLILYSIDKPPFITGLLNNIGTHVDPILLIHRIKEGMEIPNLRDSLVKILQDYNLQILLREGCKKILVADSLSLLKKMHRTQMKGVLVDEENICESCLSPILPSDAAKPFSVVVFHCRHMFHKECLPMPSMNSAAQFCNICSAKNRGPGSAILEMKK
Sequence of UniProt Q9BQB6 (Q9BQB6 whole entry, looked up): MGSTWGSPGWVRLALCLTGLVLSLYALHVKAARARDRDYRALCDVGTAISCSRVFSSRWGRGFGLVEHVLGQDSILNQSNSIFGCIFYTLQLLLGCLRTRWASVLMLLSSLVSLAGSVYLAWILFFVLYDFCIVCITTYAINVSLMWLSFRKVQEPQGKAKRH
Sequence of UniProt O60784 (O60784 whole entry, looked up): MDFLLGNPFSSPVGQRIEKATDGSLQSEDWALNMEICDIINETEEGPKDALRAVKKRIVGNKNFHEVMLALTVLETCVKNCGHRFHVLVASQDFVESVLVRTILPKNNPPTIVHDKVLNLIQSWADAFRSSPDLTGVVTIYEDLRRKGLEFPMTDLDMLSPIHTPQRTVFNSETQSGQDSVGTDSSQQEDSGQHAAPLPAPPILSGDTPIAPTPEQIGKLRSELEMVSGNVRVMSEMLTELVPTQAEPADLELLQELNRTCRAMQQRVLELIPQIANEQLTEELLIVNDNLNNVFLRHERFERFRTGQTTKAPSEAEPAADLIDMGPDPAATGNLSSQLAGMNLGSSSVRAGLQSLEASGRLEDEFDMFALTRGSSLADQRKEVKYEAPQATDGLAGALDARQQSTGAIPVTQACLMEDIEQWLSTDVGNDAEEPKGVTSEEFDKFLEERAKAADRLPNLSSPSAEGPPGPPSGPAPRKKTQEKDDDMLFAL
Sequence of UniProt Q92890 (Q92890 whole entry, looked up): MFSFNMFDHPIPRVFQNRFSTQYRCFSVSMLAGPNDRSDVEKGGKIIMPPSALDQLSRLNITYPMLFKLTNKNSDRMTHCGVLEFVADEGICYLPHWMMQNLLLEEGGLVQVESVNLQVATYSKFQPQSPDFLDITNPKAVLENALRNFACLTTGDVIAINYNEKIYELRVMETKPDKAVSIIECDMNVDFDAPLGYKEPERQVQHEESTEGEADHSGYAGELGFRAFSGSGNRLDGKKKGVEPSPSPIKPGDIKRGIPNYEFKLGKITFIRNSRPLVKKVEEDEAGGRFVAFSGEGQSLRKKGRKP
Sequence of UniProt Q502W6 (Q502W6 whole entry, looked up): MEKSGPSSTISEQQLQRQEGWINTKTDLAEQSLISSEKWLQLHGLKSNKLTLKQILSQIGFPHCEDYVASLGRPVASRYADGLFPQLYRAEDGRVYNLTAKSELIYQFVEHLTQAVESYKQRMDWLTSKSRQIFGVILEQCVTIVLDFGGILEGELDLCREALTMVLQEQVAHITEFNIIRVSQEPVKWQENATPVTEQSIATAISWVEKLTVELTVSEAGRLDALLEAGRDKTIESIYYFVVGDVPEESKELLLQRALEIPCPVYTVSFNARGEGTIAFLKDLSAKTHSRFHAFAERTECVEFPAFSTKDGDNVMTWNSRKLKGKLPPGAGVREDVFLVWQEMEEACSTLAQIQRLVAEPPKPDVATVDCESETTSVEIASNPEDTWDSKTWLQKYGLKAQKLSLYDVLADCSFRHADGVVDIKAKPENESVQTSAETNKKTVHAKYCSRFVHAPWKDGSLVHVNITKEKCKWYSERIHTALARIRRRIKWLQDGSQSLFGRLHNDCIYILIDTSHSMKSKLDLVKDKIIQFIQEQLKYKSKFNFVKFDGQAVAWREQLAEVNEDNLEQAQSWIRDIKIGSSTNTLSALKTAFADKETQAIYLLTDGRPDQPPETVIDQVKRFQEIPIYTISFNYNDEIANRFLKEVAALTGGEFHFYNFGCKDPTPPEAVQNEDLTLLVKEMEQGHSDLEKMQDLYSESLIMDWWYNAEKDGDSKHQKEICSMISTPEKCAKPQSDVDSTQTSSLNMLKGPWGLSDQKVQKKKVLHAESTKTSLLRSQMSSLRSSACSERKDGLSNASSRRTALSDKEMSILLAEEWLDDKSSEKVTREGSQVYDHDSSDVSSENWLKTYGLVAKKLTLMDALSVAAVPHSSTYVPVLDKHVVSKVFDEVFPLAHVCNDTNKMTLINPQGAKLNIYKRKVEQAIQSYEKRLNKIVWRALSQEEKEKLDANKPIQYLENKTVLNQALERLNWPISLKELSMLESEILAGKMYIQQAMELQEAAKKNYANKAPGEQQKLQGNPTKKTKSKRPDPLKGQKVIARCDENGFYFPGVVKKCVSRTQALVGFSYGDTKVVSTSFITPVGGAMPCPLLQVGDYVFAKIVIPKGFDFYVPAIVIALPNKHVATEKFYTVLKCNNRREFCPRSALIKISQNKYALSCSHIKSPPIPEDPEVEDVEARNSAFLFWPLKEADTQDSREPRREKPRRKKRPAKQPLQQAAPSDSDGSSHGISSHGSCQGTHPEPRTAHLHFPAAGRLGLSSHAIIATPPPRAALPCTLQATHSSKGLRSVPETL
Sequence of UniProt O95857 (O95857 whole entry, looked up): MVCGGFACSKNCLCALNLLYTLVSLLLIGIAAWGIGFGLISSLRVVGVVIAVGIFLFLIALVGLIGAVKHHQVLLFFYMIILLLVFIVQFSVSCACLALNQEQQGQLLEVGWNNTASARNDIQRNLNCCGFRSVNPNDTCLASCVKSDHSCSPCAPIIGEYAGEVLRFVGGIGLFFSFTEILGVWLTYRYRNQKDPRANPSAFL

Target	log2 fold change [1]	log2 fold change [2]	log2 fold change [3]	log2 fold change [4]	log2 fold change [5]	log2 fold change [6]	log2 fold change [7]	log2 fold change [8]	log2 fold change [9]	log2 fold change [10]	log2 fold change [11]	log2 fold change [12]	log2 fold change [13]	log2 fold change [14]	log2 fold change [15]	log2 fold change [16]	log2 fold change [17]	log2 fold change [18]	log2 fold change [19]	log2 fold change [20]
VPS41 (UniProt P49754)	-0.002	-0.033	-0.019	0.052	0.019	-0.383 (active)	0.026	0.037	0.003	0.063	0.015	0.003	0.004	-0.028	0.108	-0.051	0.025	-0.03	-0.013	-0.02
UBA52 (UniProt P62987)	-0.098	0.091	0.21	0.139	0.107	0.044	0.147	0.358		-0.532	-0.046	0.024	-0.107	-0.16	0.281	-0.212	-0.165	0.205	-0.06	0.044
UFD1 isoform 1 (UniProt Q92890)	0.025	-0.018	-0.005	0	-0.04	0.04	0.021	-0.04	-0.016	0	0.02	-0.025	0.037	0.106	0.015	0	0.018	-0.015	0.032	-0.011
VKORC1 (UniProt Q9BQB6)	-0.056	0.024	-0.033	-0.052		-0.306	-0.029	0.092	0.007	0.049	0.064	-0.04	0.001	-0.325 (active)		-0.023	0.117	-0.017	-0.006	0.048
TMEM128 (UniProt Q5BJH2)	-0.046	-0.025	0.45 (active)	-0.036	-0.051	0.028	0.108	0.122	0.001	0	-0.023	-0.006	-0.005	-0.054	0.021	-0.279	0.052		0.249	-0.004
TTC33 (UniProt Q6PID6)	0.059	0.058	-0.121	0.009	-0.023	-0.075	0.139	0.111			-0.046	-0.025	-0.059	-0.189	0.026	-0.07	-0.002	-0.471	-0.062	0.079
UGDH (UniProt O60701)	-0.019	0.03	-0.616 (active)	-0.046	-0.038	0.017	-0.043	-0.105	0.004	0.078	0.039	-0.005	0.028	0.083	-0.064	0.043	0.102	-0.097	0.031	0.079
WDR75 (UniProt Q8IWA0)	-0.081	-0.026	-0.196	0.189	0.012		0.178	0.197	0.058	0.402		0.007	0.043	-0.053	0.395	-0.126	-0.069	0.107		0.025
TMEM63B (UniProt Q5T3F8)	-0.01	-0.055	-0.002	-0.034	0.011	-0.157	-0.01	0.041	0.027	0.054	0.095	0.014	0.006	0.004	0.051	0.009	-0.011	-0.044	0.014	-0.038
U2AF1L5 (UniProt P0DN76)	0.042	-0.032	-0.389			-0.19		0.014	-0.209	-0.067				-0.036		0.019		0.06	0.563	-0.127
UTP3 (UniProt Q9NQZ2)	-0.053	0.072	0.031	0.021	0.062	-0.062	0.253	0.159		-0.571	-0.016	0.008	-0.094	-0.048	0.308	0.004	0.022	0.101	0.075	-0.08
VWA3B isoform 6 (UniProt Q502W6)	0.043	-0.069	0.013	-0.031	0	-0.407	-0.256	0.079	0.257	0.089		0.104	0.072	0	-0.292	-0.1	0.008	-0.169	0.011	0.057
TSPAN13 (UniProt O95857)		0.175		-0.149	0.151	-0.198	0.018		0.113	0.065	0.111	-0.078	0.161		-0.061	0.103	-0.08	-0.113	-0.063	-0.041
TOM1 (UniProt O60784)	0.058	0.093			-0.087	-0.22		-0.032		-0.236	0.058			-0.022	0.504 (active)			-0.015	-0.09	-0.039
TRPT1 isoform 4 (UniProt Q86TN4)	0.11		-0.057	0.011		-0.054	0.074	0.033			-1.08 (active)	0.136		-0.008				0.029	0.179	
UFM1 isoform 2 (UniProt P61960)		0.025	0.052		0.018	-0.013			0.026	0.035	0.004		-0.01		-0.36 (active)	-0.13	0.001	0.127	-0.146	0.053
TXNRD1 isoform 7 (UniProt Q16881)		-0.209			-0.069	-0.01					-0.567		-0.037		0.221	-0.123	0.049		0.403	0.041
WARS1 (UniProt G3V227)		0.03	-0.022		0.259					-0.048					0.459	-0.455				0.004
TMEM8A (UniProt Q9HCN3)		0.06		-0.131		-0.445 (active)	-0.036		0.007	0.044	0.101	0.017	-0.047			-0.003	-0.073	-0.077	0.014	-0.189
TMEM104 (UniProt Q8NE00)	-0.039		0.038	-0.09	0.009	-0.473 (active)	0.082	-0.106	0.126			0.058	-0.015	-0.039	-0.046		-0.173	-0.126	-0.012	

— the supplement of paper PMC10849652
